According to the supplement of paper PMC6331611:
± gives the standard deviation of the averaged measurements. Whole data set: some 1,600 compounds, median “normalized intracellular growth (luminescence, IQM-normalized) in RAW264.7 macrophages” near 1, cut for the lowest 2% near 0.43. This is one part of a sample in which the lowest values are shown more often than they occur.

System: Salmonella enterica serovar Typhimurium SL1344
Test: normalized intracellular growth (luminescence, IQM-normalized) in RAW264.7 macrophages (fraction of plate interquartile mean); higher = more bacterial growth (less inhibition)
Conditions: 10 µM

SMILES | normalized intracellular growth (time point: T3 (3 h)) | normalized intracellular growth (time point: Tfinal (~6 h))
CO/N=C(\C(=O)N[C@@H]1C(=O)N2C(C(=O)O)=C(COC(N)=O)CS[C@H]12)c1ccco1 | 0.994 ± 0.043 | 0.732 ± 0.083
C#C[C@]1(OC(C)=O)CC[C@H]2[C@@H]3CCC4=CC(=O)CC[C@@H]4[C@H]3CC[C@@]21C | 1.03 ± 0.046 | 0.972 ± 0.043
CN(C)[C@@H]1C(O)=C(C(=O)NCN2CCCC2)C(=O)[C@@]2(O)C(O)=C3C(=O)c4c(O)cccc4[C@@](C)(O)[C@H]3C[C@@H]12 | 0.973 ± 0.013 | 0.683 ± 0.41
O=C1/C(=C/c2cccs2)CCC/C1=C\c1cccs1 | 0.973 ± 0.059 | 1.06 ± 0.036
CCCNC(C)(C)COC(=O)c1ccccc1 | 0.828 ± 0.083 | 0.1174 ± 0.0011
S=C=Nc1ccc(N=C=S)cc1 | 1.04 ± 0.035 | 1.01 ± 0.11
CS(=O)(=O)c1ccc([C@@H](O)[C@@H](CO)NC(=O)C(Cl)Cl)cc1 | 0.925 ± 0.07 | 0.767 ± 0.047
C[C@H]1COc2c(N3CCN(C)CC3)c(F)cc3c(=O)c(C(=O)O)cn1c23 | 1.245 ± 0.0094 | 0.00765 ± 0.001
Cc1ncc([N+](=O)[O-])n1C | 0.936 ± 0.053 | 0.98 ± 0.1
CN(Cc1cnc2nc(N)nc(N)c2n1)c1ccc(C(=O)NC(CCC(=O)O)C(=O)O)cc1 (racemic) | 1.05 ± 0.046 | 0.825 ± 0.024
OC[C@H]1O[C@H](O[C@]2(CCl)O[C@H](CCl)[C@@H](O)[C@@H]2O)[C@H](O)[C@@H](O)[C@H]1Cl | 0.91 ± 0.095 | 0.0259 ± 0.0051
CCCCC(=O)N(Cc1ccc(-c2ccccc2-c2nnn[nH]2)cc1)[C@H](C(=O)O)C(C)C | 0.881 ± 0.033 | 0.239 ± 0.016
O=C(c1cccnc1)N1CCOCC1 | 1.01 ± 0.09 | 0.728 ± 0.18
CCn1cc(C(=O)O)c(=O)c2cc(F)c(N3CCNC(C)C3)c(F)c21 (configuration not stated) | 0.996 ± 0.098 | 0.0187 ± 0.0027
CCCCCNC(=N)N/N=C/c1c[nH]c2ccc(OC)cc12 | 1.05 ± 0.1 | 1.08 ± 0.037
CC(C)NC(=N)NC(=N)Nc1ccc(Cl)cc1 | 0.664 ± 0.018 | 0.164 ± 0.01
CC(=O)OCC(=O)[C@@]1(O)CC[C@H]2[C@@H]3CCC4=CC(=O)C=C[C@]4(C)[C@@]3(Cl)[C@@H](Cl)C[C@@]21C | 0.961 ± 0.062 | 1.13 ± 0.022
CC1=C(C)C(=O)C(C(CCCCCC(=O)O)c2ccccc2)=C(C)C1=O (configuration not stated) | 0.994 ± 0.042 | 1.18 ± 0.085
CC(C)(C)CC(C)(C)c1cc(Cc2cc(C(C)(C)CC(C)(C)C)cc(-n3nc4ccccc4n3)c2O)c(O)c(-n2nc3ccccc3n2)c1 | 1.02 ± 0.096 | 1.19 ± 0.3
Cc1c(C)c2c(c(C)c1O)CCC(C)(CCCC(C)CCCC(C)CCCC(C)C)O2 (stereo not drawn) [alpha-TOCHOPHEROL] | 0.999 ± 0.14 | 1.1 ± 0.13
COc1c(N2CCNC(C)C2)c(F)cc2c(=O)c(C(=O)O)cn(C3CC3)c12 (configuration not stated) | 1.02 ± 0.13 | 0.015 ± 0.0035

SMILES | normalized intracellular growth (time point: T3 (3 h)) | normalized intracellular growth (time point: Tfinal (~6 h))
CN1CCN(c2cc3c(cc2F)c(=O)c(C(=O)O)cn3-c2ccc(F)cc2)CC1 | 0.634 ± 0.14 | 0.982 ± 0.093
CS(=O)(=O)c1ccc([C@@H](O)[C@@H](CF)NC(=O)C(Cl)Cl)cc1 | 1.27 ± 0.096 | 0.22 ± 0.17
COc1c2occc2cc2ccc(=O)oc12 | 1.15 ± 0.034 | 1.36 ± 0.076
CN(C)[C@@H]1C(O)=C(C(N)=O)C(=O)[C@@]2(O)C(O)=C3C(=O)c4c(O)cccc4[C@@](C)(O)[C@H]3C[C@@H]12 | 0.598 ± 0.062 | 0.209 ± 0.048
CCOc1ccc(NC(=O)CC(C)O)cc1 (configuration not stated) | 0.969 ± 0.045 | 1.202 ± 0.0076
OCc1ccccc1O | 1.07 ± 0.017 | 1.01 ± 0.022
N[C@H]1C(O)O[C@H](CO)[C@@H](O)[C@@H]1O (some centres not stated) | 0.967 ± 0.045 | 0.999 ± 0.058
OC[C@@H](O)[C@@H](O)CO | 0.947 ± 0.1 | 1.08 ± 0.11
CCn1cc(C(=O)O)c(=O)c2cc(F)c(N3CCNCC3)nc21 | 0.916 ± 0.07 | 0.245 ± 0.036
C[C@@H]1NC(=O)[C@@H](N)CNC(=O)[C@H](C2CCNC(=N)N2)NC(=O)/C(=C/NC(N)=O)NC(=O)[C@H](CNC(=O)CC(N)CCCN)NC1=O.N=C1NCC[C@H]([C@@H]2NC(=O)/C(=C/NC(N)=O)NC(=O)[C@H](CNC(=O)C[C@@H](N)CCCN)NC(=O)[C@H](CO)NC(=O)[C@@H](N)CNC2=O)N1 | 0.976 ± 0.016 | 0.966 ± 0.059
O=C(O)C1=C(CSc2nnnn2CS(=O)(=O)O)CS[C@@H]2[C@H](NC(=O)[C@H](O)c3ccccc3)C(=O)N12 | 0.979 ± 0.034 | 0.824 ± 0.19
C[C@H]1c2cccc(O)c2C(=O)C2=C(O)[C@]3(O)C(=O)C(C(N)=O)=C(O)[C@@H](N(C)C)[C@@H]3[C@@H](O)[C@@H]21 | 0.73 ± 0.065 | 0.173 ± 0.025
O=C(NCCCN1CCOCC1)c1ccc(Cl)cc1 | 1.25 ± 0.11 | 1.35 ± 0.15
CCCCCCOC(=O)NC(=N)c1ccc(NCc2nc3cc(C(=O)N(CCC(=O)OCC)c4ccccn4)ccc3n2C)cc1 | 1.02 ± 0.01 | 0.97 ± 0.034
C=C(C)[C@H]1CC=C(C)CC1 | 0.96 ± 0.013 | 1.1 ± 0.098
N=C(NCCCCCCNC(=N)NC(=N)Nc1ccc(Cl)cc1)NC(=N)Nc1ccc(Cl)cc1 | 0.912 ± 0.078 | 1.15 ± 0.014
CC(=O)[C@@]1(O)CC[C@H]2[C@@H]3C=C(Cl)C4=CC(=O)[C@@H]5C[C@@H]5[C@]4(C)[C@H]3CC[C@@]21C | 1.06 ± 0.049 | 0.762 ± 0.26
C[C@@H]1CN(c2c(F)c(F)c3c(=O)c(C(=O)O)cn(C4CC4)c3c2F)C[C@H](C)N1 | 0.986 ± 0.025 | 0.0257 ± 0.0074
CN(C)c1ccc2nc3ccc(=[N+](C)C)cc-3sc2c1 | 1.29 ± 0.088 | 1.4 ± 0.2
Cc1cc(C(C)(C)C)c(O)c(C(C)(C)C)c1 | 1.06 ± 0.046 | 0.834 ± 0.12
CO/N=C1\C[C@]2(C[C@@H]3C[C@@H](C/C=C(\C)C[C@@H](C)/C=C/C=C4\CO[C@@H]5[C@H](O)C(C)=C[C@@H](C(=O)O3)[C@]45O)O2)O[C@H](/C(C)=C/C(C)C)[C@H]1C | 0.979 ± 0.022 | 0.831 ± 0.033

SMILES | normalized intracellular growth (time point: T3 (3 h)) | normalized intracellular growth (time point: Tfinal (~6 h))
O.O.O=C([O-])CN(CCN(CC(=O)[O-])CC(=O)O)CC(=O)O.[Na+].[Na+] | 0.978 ± 0.021 | 1.02 ± 0.013
CN1CCN(c2c(F)cc3c(=O)c(C(=O)O)cn4c3c2SCC4)CC1 | 0.982 ± 0.061 | 0.095 ± 0.094
CCCCCCCCCCC[C@@H](C[C@@H]1OC(=O)[C@H]1CCCCCC)OC(=O)[C@H](CC(C)C)NC=O | 0.987 ± 0.091 | 1.21 ± 0.048
COc1ccc(C(=O)c2ccccc2O)c(O)c1 | 1 ± 0.047 | 1.24 ± 0.031
O=C1c2c(O)cc(CO)cc2C(OC2OC(CO)C(O)C(O)C2O)c2cccc(OC3OC(CO)C(O)C(O)C3O)c21 (configuration not stated) [CASANTHRANOL [cascaroside A shown]] | 0.997 ± 0.016 | 0.857 ± 0.041
NCC(O)CC(=O)O (configuration not stated) | 0.966 ± 0.067 | 1.03 ± 0.12
C=CCCCCCCCCC(=O)[O-].C=CCCCCCCCCC(=O)[O-].[Zn+2] | 1 ± 0.048 | 0.832 ± 0.1
O=C1c2ccccc2C(=O)C1c1ccc(Br)cc1 | 1.08 ± 0.047 | 1.15 ± 0.21
Nc1nc(F)nc2c1ncn2[C@@H]1O[C@H](COP(=O)(O)O)[C@@H](O)[C@@H]1O | 0.982 ± 0.061 | 1.16 ± 0.13
COC(=O)/C=C/C(=O)OC | 0.935 ± 0.047 | 0.937 ± 0.028
O=c1cc[nH]c(=O)[nH]1 | 0.935 ± 0.09 | 0.9 ± 0.052
COc1ccc(C(=O)c2ccccc2)c(O)c1 | 0.948 ± 0.07 | 0.417 ± 0.083
CC(=O)Nc1ccc(S(=O)(=O)c2ccc(NC(C)=O)cc2)cc1 | 1.01 ± 0.04 | 0.912 ± 0.062
Cl.N=C(N)NCCC[C@H](N)C(=O)O | 1.05 ± 0.065 | 1.02 ± 0.092
Cc1ccc(S(=O)(=O)NCl)cc1 | 0.946 ± 0.021 | 0.902 ± 0.052
NC1CCN(c2c(F)cc3c(=O)c(C(=O)O)cn(C4CC4)c3c2Cl)C1 (configuration not stated) | 1.49 ± 0.071 | 0.00632 ± 0.00035
CC1=C(C(=O)O)N2C(=O)[C@@H](NC(=O)[C@H](N)c3ccc(O)cc3)[C@H]2SC1 | 0.982 ± 0.0066 | 0.831 ± 0.018
Nc1ncn([C@@H]2O[C@H](CO)[C@@H](O)[C@H]2O)c(=O)n1 | 0.951 ± 0.029 | 0.154 ± 0.087
Nc1nc(N)c2nc(CNc3ccc(C(=O)N[C@@H](CCC(=O)O)C(=O)O)cc3)cnc2n1 | 0.994 ± 0.021 | 1.09 ± 0.15
O=S(=O)(O)CCSSCCS(=O)(=O)O | 1.02 ± 0.061 | 0.986 ± 0.18
CC1=C(C(=O)O)N2C(=O)[C@@H](NC(=O)[C@H](N)c3ccccc3)[C@H]2SC1 | 1.017 ± 0.0017 | 1.07 ± 0.1

SMILES | normalized intracellular growth (time point: T3 (3 h)) | normalized intracellular growth (time point: Tfinal (~6 h))
CC(=O)Nc1ccc(S(=O)(=O)Nc2ccc([N+](=O)[O-])cc2)cc1 | 0.992 ± 0.038 | 1.03 ± 0.15
CN(C)[C@@H]1C(O)=C(C(N)=O)C(=O)[C@@]2(O)C(O)=C3C(=O)c4c(O)ccc(Cl)c4[C@@H](O)[C@H]3C[C@@H]12 | 0.727 ± 0.11 | 0.176 ± 0.0084
C[C@@H]1O[C@@H](OC[C@H]2O[C@@H](Oc3c(-c4ccc(OCCO)c(OCCO)c4)oc4cc(OCCO)cc(O)c4c3=O)[C@H](O)[C@@H](O)[C@@H]2O)[C@H](O)[C@H](O)[C@H]1O | 0.951 ± 0.034 | 0.746 ± 0.24
CN1CC(=O)N2[C@H](c3ccc4c(c3)OCO4)c3[nH]c4ccccc4c3C[C@@H]2C1=O | 1.06 ± 0.072 | 0.783 ± 0.27
CN(C)[C@@H]1C(O)=C(C(N)=O)C(=O)[C@@]2(O)C(O)=C3C(=O)c4c(O)ccc(Cl)c4[C@@](C)(O)[C@H]3C[C@@H]12 | 0.846 ± 0.031 | 0.23 ± 0.02
C=C1c2cccc(O)c2C(=O)C2=C(O)[C@]3(O)C(=O)C(C(N)=O)=C(O)[C@@H](N(C)C)[C@@H]3[C@@H](O)[C@H]12 | 0.979 ± 0.029 | 0.103 ± 0.039
CNC(=O)c1c(I)c(NC(C)=O)c(I)c(C(=O)O)c1I | 1.01 ± 0.056 | 0.883 ± 0.21
COc1cc(/C=C/C(N)=O)cc(OC)c1OC | 1.04 ± 0.084 | 1.03 ± 0.12
Cc1ccc2c(Br)cc(Br)c(OC(=O)c3ccccc3)c2n1 | 0.944 ± 0.025 | 1.01 ± 0.097
CO/N=C(\C(=O)N[C@@H]1C(=O)N2C(C(=O)OC(C)OC(C)=O)=C(COC(N)=O)CS[C@H]12)c1ccco1 (some centres not stated) | 1.09 ± 0.063 | 0.977 ± 0.23
FC(F)(F)C(Cl)Br (configuration not stated) | 1 ± 0.049 | 1.08 ± 0.18
C[C@@H]1CC2C3C[C@H](F)C4=CC(=O)C=C[C@]4(C)[C@@]3(F)[C@@H](O)C[C@]2(C)[C@@]1(O)C(=O)COC(=O)C(C)(C)C (some centres not stated) | 0.961 ± 0.055 | 0.888 ± 0.12
S=C1SCN(Cc2ccccc2)CN1Cc1ccccc1 | 1.01 ± 0.087 | 0.779 ± 0.14
C[C@@H]1CN(c2c(F)c(N)c3c(=O)c(C(=O)O)cn(C4CC4)c3c2F)C[C@H](C)N1 | 1.08 ± 0.037 | 0.0132 ± 0.002
CO/N=C1\CN(c2nc3c(cc2F)c(=O)c(C(=O)O)cn3C2CC2)CC1CN (configuration not stated) | 0.967 ± 0.014 | 1.15 ± 0.048
CC1COc2c(N3CCN(C)CC3)c(F)cc3c(=O)c(C(=O)O)cn1c23 (configuration not stated) | 0.856 ± 0.034 | 0.134 ± 0.0023
O=C([O-])[C@H]1/C(=C/CO)O[C@@H]2CC(=O)N21.[Li+] | 1.02 ± 0.099 | 0.812 ± 0.11
CN1CC(=O)NC1=N | 1.03 ± 0.02 | 1.1 ± 0.1
